Data reported in PubChem BioAssay.

What follows are compounds tested on XIP peptide (Xip251-270) (assay: compounds binding XIP fragment 251-270 – biochemical, small-molecule microarray, fluorescence 635/667 nm, 0.5 µg/mL protein, primary screen (AID 1183)). Conditions: fluorescence 635 nm, higher = more signal.

SMILES	composite z-score
NC(=O)NCC#Cc1ccc2c(c1)[C@]1(C(=O)N2)[C@H](C(=O)Nc2nc3ccccc3s2)[C@H]2C(=O)O[C@H](c3ccccc3)[C@H](c3ccccc3)N2[C@@H]1c1ccc(OCCO)cc1	-0.913
CC(C)CNC(=O)[C@@H]1c2ccccc2C(=O)N(Cc2ccccc2Cl)[C@H]1c1ccc(CO)cc1	0.8
C=CCNC(=O)[C@H]1[C@@H]2C(=O)O[C@@H](c3ccccc3)[C@@H](c3ccccc3)N2[C@@H](c2ccc(O)cc2)[C@]12C(=O)Nc1ccc(C#CC3=CCCCC3)cc12	0.785
CN(C)C(=O)[C@]1(Cc2ccccc2CN=[N+]=[N-])N=C(c2ccc(OCCCO)cc2)O[C@@H]1c1ccccc1N=[N+]=[N-]	0.624
COCCn1c(C(=O)N2CCCC2)cc2c1C[C@H]1CN(C(=O)c3ccccc3)[C@@](Cc3ccccc3)(C(=O)OC)[C@@H]21	0.857
CCCC[C@@H](O)C1=C(COC)Cn2c(=O)n(-c3ccccc3)c(=O)n2[C@H]1CO	-0.0217
CN(C)C(=O)[C@]1(Cc2ccccc2)N=C(c2ccc(OCCCO)cc2)O[C@@H]1c1ccccc1	0.851
COc1ccc([Si](C)(C)[C@H]2[C@H](CCO)O[C@@]3(C(=O)N(Cc4ccc(N5CCOC5=O)cc4)c4ccccc43)[C@@H]2C)cc1	0.666
C=CCC(OC(C)=O)[C@@H]1[C@@H](N(Cc2cccc3ccccc23)C(=O)c2ccc(-c3ccccc3)cc2)c2cc(OCCCO)ccc2N1C(=O)c1ccc2ccccc2n1 (some centres not stated)	0.0494
C=CC[C@@]1(C(=O)O)N=C(c2ccc(OCCCO)cc2)O[C@@H]1c1ccccc1CN=[N+]=[N-]	0.563
COC(=O)c1c(CC[C@@H](CO)NC(=O)N[C@@H](Cc2ccccc2)Cn2cc(-c3cncn3C)nn2)oc(C(C)=O)c1C(=O)OC	0.851
COC(=O)Cn1c(C(=O)N(C)C)cc2c1C[C@H]1CN(C(=O)c3ccccc3)[C@@](Cc3ccc(OC)cc3)(C(=O)OC)[C@@H]21	0.59
CCCC=C(CCC)[C@@H](NS(=O)(=O)c1ccc(Cl)cc1)c1ccccc1	0.36
COc1ccc(CCNC(=O)[C@@H]2c3ccccc3C(=O)N(CC34CC5CC(CC(C5)C3)C4)[C@H]2c2ccc(CO)cc2)cc1	0.55
NC(=O)N1C(=O)C2C(C1=O)C1C=C(CCCO)C2C(c2ccc(CN3CCCC3)cc2)N1Cc1cccc(OC(F)(F)F)c1 (configuration not stated)	-0.133
COc1ccc([Si](C)(C)[C@H]2[C@H](CCn3cc([C@H](O)c4ccccc4)nn3)O[C@@]3(C(=O)N(c4ccccc4)c4ccccc43)[C@@H]2C)cc1	0.505
CCCC=C(CCC)[C@@H](NC(=O)c1ccccc1)c1ccc(C(=O)OC)cc1	0.222
